# Out of some 5,500 compounds screened, about 2,000 (36%) were called active. About 18% were inconclusive and are not listed. This is one part of the list. Values without a mark were called inactive. No stated cut-off is given here; in the data, active means normalized growth mostly below about 0.91 (no sharp cut-off); inconclusive means no clear call, values can overlap the other calls; inactive means mostly above about 0.92.
# Assay: chemical genetic growth profiling, strain panel (AID 1159580);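 further: tested at 20 µM; growth read once vehicle control cultures reached saturation at 30 °C; 1 = growth at the plate median or of vehicle wells; lower values mean less growth of the strain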
# Settings: growth OD
compound,measurement,setting,value
O=C1C=C2C(=CCOC2O)O1 (stereo unspecified),normalized growth,"S. cerevisiae deletion strains, locus YKL009W, strain mrt4, active compounds read low",0.714 (active)
same,normalized growth,"S. cerevisiae deletion strains, locus YKL068W, active compounds read low",0.904 (active)
same,normalized growth,"S. cerevisiae deletion strains, locus YKL085W, strain MDH1 (second series), active compounds read low",0.868 (active)
same,normalized growth,"S. cerevisiae deletion strains, locus YKL085W, strain MDH1, active compounds read low",0.868 (active)
same,normalized growth,"S. cerevisiae deletion strains, locus YKL160W, strain elf1, active compounds read low",0.736 (active)
same,normalized growth,"S. cerevisiae deletion strains, locus YKL190W, strain CNB1, active compounds read low",0.834 (active)
same,normalized growth,"S. cerevisiae deletion strains, locus YKR001C, strain vps1, active compounds read low",0.541 (active)
same,normalized growth,"S. cerevisiae deletion strains, locus YKR026C, strain gcn3, active compounds read low",0.795 (active)
same,normalized growth,"S. cerevisiae deletion strains, locus YKR091W, strain srl3, active compounds read low",0.885 (active)
same,normalized growth,"S. cerevisiae deletion strains, locus YLL001W, strain dnm1, active compounds read low",0.691 (active)
same,normalized growth,"S. cerevisiae deletion strains, locus YLL026W, active compounds read low",0.769 (active)
same,normalized growth,"S. cerevisiae deletion strains, locus YLL041C, strain sdh2, active compounds read low",0.84 (active)
same,normalized growth,"S. cerevisiae deletion strains, locus YLR027C, strain aat2, active compounds read low",0.727 (active)
same,normalized growth,"S. cerevisiae deletion strains, locus YLR039C, strain RIC1, active compounds read low",0.292 (active)
same,normalized growth,"S. cerevisiae deletion strains, locus YLR058C, strain SHM2, active compounds read low",0.927
same,normalized growth,"S. cerevisiae deletion strains, locus YLR102C, strain apc9, active compounds read low",0.96
same,normalized growth,"S. cerevisiae deletion strains, locus YLR113W, strain HOG1, active compounds read low",0.708 (active)
same,normalized growth,"S. cerevisiae deletion strains, locus YLR221C, strain rsa3, active compounds read low",0.716 (active)
same,normalized growth,"S. cerevisiae deletion strains, locus YLR258W, strain gsy2, active compounds read low",0.794 (active)
same,normalized growth,"S. cerevisiae deletion strains, locus YLR262C, strain YPT6 (second series), active compounds read low",0.337 (active)
same,normalized growth,"S. cerevisiae deletion strains, locus YLR262C, strain YPT6, active compounds read low",0.231 (active)
same,normalized growth,"S. cerevisiae deletion strains, locus YLR268W, strain sec22, active compounds read low",0.794 (active)
same,normalized growth,"S. cerevisiae deletion strains, locus YLR320W, strain mms22, active compounds read low",0.701 (active)
same,normalized growth,"S. cerevisiae deletion strains, locus YLR330W, strain CHS5, active compounds read low",0.87 (active)
same,normalized growth,"S. cerevisiae deletion strains, locus YLR342W, strain FKS1 (second series), active compounds read low",0.774 (active)
same,normalized growth,"S. cerevisiae deletion strains, locus YLR342W, strain FKS1, active compounds read low",0.72 (active)
same,normalized growth,"S. cerevisiae deletion strains, locus YLR357W, strain rsc2, active compounds read low",0.862
same,normalized growth,"S. cerevisiae deletion strains, locus YLR370C, strain arc18, active compounds read low",0.697 (active)
same,normalized growth,"S. cerevisiae deletion strains, locus YLR371W, strain rom2, active compounds read low",0.945
same,normalized growth,"S. cerevisiae deletion strains, locus YLR384C, strain iki3, active compounds read low",0.789 (active)
same,normalized growth,"S. cerevisiae deletion strains, locus YLR418C, strain cdc73, active compounds read low",0.62 (active)
same,normalized growth,"S. cerevisiae deletion strains, locus YML016C, strain PPZ1, active compounds read low",0.953
same,normalized growth,"S. cerevisiae deletion strains, locus YML032C, strain rad52, active compounds read low",0.92
same,normalized growth,"S. cerevisiae deletion strains, locus YML120C, strain ndi1, active compounds read low",0.76 (active)
same,normalized growth,"S. cerevisiae deletion strains, locus YML124C, strain tub3, active compounds read low",0.918 (active)
same,normalized growth,"S. cerevisiae deletion strains, locus YMR058W, strain fet3, active compounds read low",0.328 (active)
same,normalized growth,"S. cerevisiae deletion strains, locus YMR078C, strain ctf18, active compounds read low",0.989
same,normalized growth,"S. cerevisiae deletion strains, locus YMR125W, strain sto1, active compounds read low",0.729 (active)
same,normalized growth,"S. cerevisiae deletion strains, locus YMR129W, active compounds read low",0.836 (active)
same,normalized growth,"S. cerevisiae deletion strains, locus YMR205C, strain PFK2, active compounds read low",0.722 (active)
same,normalized growth,"S. cerevisiae deletion strains, locus YMR223W, strain ubp8, active compounds read low",0.801 (active)
same,normalized growth,"S. cerevisiae deletion strains, locus YMR231W, strain pep5, active compounds read low",0.0886 (active)
same,normalized growth,"S. cerevisiae deletion strains, locus YMR263W, strain SAP30, active compounds read low",0.852 (active)
same,normalized growth,"S. cerevisiae deletion strains, locus YMR307W, strain GAS1, active compounds read low",0.302 (active)
same,normalized growth,"S. cerevisiae deletion strains, locus YNL067W, strain RPL9B, active compounds read low",0.689 (active)
same,normalized growth,"S. cerevisiae deletion strains, locus YNL071W, strain lat1, active compounds read low",0.654 (active)
same,normalized growth,"S. cerevisiae deletion strains, locus YNL128W, strain TEP1, active compounds read low",0.798 (active)
same,normalized growth,"S. cerevisiae deletion strains, locus YNL153C, strain GIM3, active compounds read low",0.664 (active)
same,normalized growth,"S. cerevisiae deletion strains, locus YNL183C, strain NPR1, active compounds read low",0.825 (active)
same,normalized growth,"S. cerevisiae deletion strains, locus YNL209W, strain ssb2, active compounds read low",0.761 (active)
same,normalized growth,"S. cerevisiae deletion strains, locus YNL233W, strain BNI4, active compounds read low",0.81 (active)
same,normalized growth,"S. cerevisiae deletion strains, locus YNL248C, strain rpa49, active compounds read low",0.701 (active)
same,normalized growth,"S. cerevisiae deletion strains, locus YNL250W, strain rad50, active compounds read low",0.903
same,normalized growth,"S. cerevisiae deletion strains, locus YNL271C, strain bni1, active compounds read low",0.92
same,normalized growth,"S. cerevisiae deletion strains, locus YNL298W, strain CLA4, active compounds read low",0.842 (active)
same,normalized growth,"S. cerevisiae deletion strains, locus YNL307C, strain MCK1, active compounds read low",0.748 (active)
same,normalized growth,"S. cerevisiae deletion strains, locus YNL322C, strain KRE1 (second series), active compounds read low",0.911
same,normalized growth,"S. cerevisiae deletion strains, locus YNL322C, strain KRE1, active compounds read low",0.815 (active)
same,normalized growth,"S. cerevisiae deletion strains, locus YNR049C, strain mso1, active compounds read low",0.812 (active)
same,normalized growth,"S. cerevisiae deletion strains, locus YNR052C, strain pop2, active compounds read low",0.83 (active)
same,normalized growth,"S. cerevisiae deletion strains, locus YOL006C, strain TOP1, active compounds read low",0.632
same,normalized growth,"S. cerevisiae deletion strains, locus YOL012C, strain htz1",0.714
same,normalized growth,"S. cerevisiae deletion strains, locus YOL147C, strain pex11, active compounds read low",0.984
same,normalized growth,"S. cerevisiae deletion strains, locus YOR001W, strain rrp6, active compounds read low",0.638 (active)
same,normalized growth,"S. cerevisiae deletion strains, locus YOR061W, strain CKA2, active compounds read low",0.929
same,normalized growth,"S. cerevisiae deletion strains, locus YOR069W, strain VPS5, active compounds read low",0.862 (active)
same,normalized growth,"S. cerevisiae deletion strains, locus YOR070C, strain gyp1, active compounds read low",0.794 (active)
same,normalized growth,"S. cerevisiae deletion strains, locus YOR080W, strain dia2, active compounds read low",0.864 (active)
same,normalized growth,"S. cerevisiae deletion strains, locus YOR083W, strain WHI5, active compounds read low",0.662 (active)
same,normalized growth,"S. cerevisiae deletion strains, locus YOR106W, strain vam3, active compounds read low",0.522 (active)
same,normalized growth,"S. cerevisiae deletion strains, locus YOR136W, strain idh2, active compounds read low",0.896 (active)
same,normalized growth,"S. cerevisiae deletion strains, locus YOR144C, strain elg1, active compounds read low",0.966
same,normalized growth,"S. cerevisiae deletion strains, locus YOR184W, strain ser1, active compounds read low",0.719 (active)
same,normalized growth,"S. cerevisiae deletion strains, locus YOR231W, strain MKK1, active compounds read low",0.877
same,normalized growth,"S. cerevisiae deletion strains, locus YOR265W, strain rbl2, active compounds read low",0.792 (active)
same,normalized growth,"S. cerevisiae deletion strains, locus YOR270C, strain vph1, active compounds read low",0.506 (active)
same,normalized growth,"S. cerevisiae deletion strains, locus YOR290C, strain snf2, active compounds read low",0.86 (active)
same,normalized growth,"S. cerevisiae deletion strains, locus YOR316C, strain cot1, active compounds read low",0.951
same,normalized growth,"S. cerevisiae deletion strains, locus YPL051W, strain arl3, active compounds read low",0.607 (active)
same,normalized growth,"S. cerevisiae deletion strains, locus YPL055C, strain LGE1, active compounds read low",0.601 (active)
same,normalized growth,"S. cerevisiae deletion strains, locus YPL078C, strain atp4, active compounds read low",0.615 (active)
same,normalized growth,"S. cerevisiae deletion strains, locus YPL106C, strain sse1, active compounds read low",0.542 (active)
same,normalized growth,"S. cerevisiae deletion strains, locus YPL240C, strain hsp82, active compounds read low",0.852 (active)
same,normalized growth,"S. cerevisiae deletion strains, locus YPL241C, strain CIN2, active compounds read low",0.921 (active)
same,normalized growth,"S. cerevisiae deletion strains, locus YPL256C, strain CLN2, active compounds read low",0.809 (active)
same,normalized growth,"S. cerevisiae deletion strains, locus YPR119W, strain clb2, active compounds read low",0.965
same,normalized growth,"S. cerevisiae deletion strains, locus YPR141C, strain kar3, active compounds read low",0.898 (active)
same,normalized growth,"S. cerevisiae deletion strains, locus YPR163C, strain tif3, active compounds read low",0.823 (active)
same,normalized growth,"S. cerevisiae deletion strains, locus YPR167C, strain met16, active compounds read low",0.937
same,normalized growth,"S. cerevisiae deletion strains, strain wtn01, active compounds read low",0.76 (active)
same,normalized growth,"S. cerevisiae strains, strain wild type, active compounds read low",0.78 (active)
